Experiments:
Conditions in all cases: concentration: 1 μM, replicates: in singlicate; n = 1
MET = test system: MET
MINK = test system: T1, MINK
T1 construct: gene MINK1

MKK7 = test system: MKK7
MKNK1 = test system: MKNK1
MKNK2 = test system: MKNK2
MLCK = test system: T2, MLCK
T2 construct: gene MYLK3

MLK1 = test system: T3, MLK1
T3 construct: gene MAP3K9

MLK2 = test system: MLK2
MLK3 = test system: MLK3
MRCKA = test system: MRCKA
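Note: KINOMEscan kinase panel screen.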

Compound	%Inh (MET)	%Inh (MINK)	%Inh (MKK7)	%Inh (MKNK1)	%Inh (MKNK2)	%Inh (MLCK)	%Inh (MLK1)	%Inh (MLK2)	%Inh (MLK3)	%Inh (MRCKA)
CCn1c(-c2ccoc2)nc2cnccc21 [SB-733887]	0%	0%	33%	13%	17%	0%	0%	0%	3%	1%
CCC(=O)c1c(-c2ccccc2)c2cc(Cl)ccc2c(=O)n1Cc1cc(C(=O)NC2CC2)n(C)n1	0%	0%	25%	0%	11%	5%	0%	15%	0%	8%
Cc1cc(Nc2nc(-c3cccc(C)n3)nc3ccccc23)ccn1 [GW872411]	32%	1%	0%	1%	0%	0%	0%	28%	0%	0%
COc1ccc(-c2cc3c(C)nc(N)nc3n([C@H]3CC[C@H](O)CC3)c2=O)cn1	0%	0%	0%	0%	0%	0%	0%	0%	0%	0%
COc1ccc(-n2cnc3c(N)ncnc32)cc1 [SKF-97236]	0%	9%	15%	9%	33%	11%	0%	37%	20%	0%
Nc1ncnc2c1ncn2-c1cccc(F)c1 [SKF-97560]	18%	9%	29%	0%	32%	18%	5%	30%	10%	0%
COc1ccc(Nc2nccc(N3CCC(NS(=O)(=O)c4ccc(NC(C)=O)cc4)C3)n2)cc1 (stereo not shown) [GSK1379729]	10%	3%	19%	22%	0%	0%	0%	48%	18%	10%
Cc1ccccc1COc1cc(-n2cnc3cc(Cl)ccc32)sc1C(N)=O [GW813349]	24%	35%	0%	2%	0%	0%	11%	9%	0%	29%
O=C(Nc1ccc2c(c1)OCO2)NC1CCN(c2ccnc(NCc3ccc(F)cc3)n2)CC1 [GSK1379859]	0%	0%	0%	0%	0%	0%	0%	0%	0%	0%
COC(=O)c1c(-c2ccccc2)c2cc(Br)ccc2c(=O)n1Cc1ccc(S(C)(=O)=O)cc1	2%	10%	19%	8%	0%	3%	1%	0%	0%	0%
Nc1nc(-c2ccccc2F)c(-c2ccnc3ccccc23)s1 [GW560459]	0%	81%	15%	12%	0%	0%	0%	0%	5%	15%
COc1cc2ncn(-c3cc(OCc4ccncc4)c(C(N)=O)s3)c2cc1OC [GSK336313]	0%	15%	19%	5%	2%	0%	0%	0%	19%	0%
Cc1nnc(-c2ccc3ncn(-c4ccc(S(C)=O)cc4)c3c2)o1 (stereo not shown)	0%	14%	12%	0%	20%	11%	0%	0%	0%	0%
Nc1ncnc2c1ncn2-c1ccc(Cl)cc1 [AH2635]	0%	0%	0%	26%	24%	0%	0%	18%	15%	0%
COc1cc(Nc2nccc(N3CCC(NC(=O)C(C)c4ccc(Cl)cc4)C3)n2)cc(OC)c1OC (stereo not shown) [GSK1379757]	0%	0%	15%	0%	16%	0%	22%	0%	28%	15%
O=C(Nc1n[nH]c2cc(-c3ccccc3F)ccc12)C1CC1 [SB-733371]	0%	69%	10%	0%	18%	29%	0%	5%	0%	0%
COc1cc2nccc(Nc3cccc(Oc4ccccc4)c3)c2cc1OC.Cl [GW284543]	0%	0%	0%	0%	0%	4%	0%	0%	11%	4%

Compound	%Inh (MET)	%Inh (MINK)	%Inh (MKK7)	%Inh (MKNK1)	%Inh (MKNK2)	%Inh (MLCK)	%Inh (MLK1)	%Inh (MLK2)	%Inh (MLK3)	%Inh (MRCKA)
Fc1cccc(CSc2nnc(-c3ccc4c(c3)CCO4)o2)c1	10%	5%	6%	3%	4%	7%	0%	0%	0%	0%
Cn1c(=O)c(F)c(Nc2ccc(I)cc2F)c2c(=O)n(OC[C@H](O)CO)cnc21	12%	0%	0%	4%	0%	0%	19%	25%	9%	20%
COc1cccc(C2=C(Nc3cccc(C(=O)O)c3)C(=O)NC2=O)c1 [SB-390770]	0%	7%	15%	2%	0%	0%	0%	47%	45%	17%
Cc1ccc(-c2ccc3c(ccc4sc5c(c43)NC[C@@H](C)N=C5N(C)C)n2)cn1	0%	0%	0%	0%	0%	0%	0%	0%	0%	0%
COc1cc2ncn(-c3cc(OCCCc4ccccc4)c(C(N)=O)s3)c2cc1OC [GSK205189]	5%	3%	0%	3%	0%	0%	3%	19%	8%	0%
CN1C(=O)C(Nc2cc(Cl)c(O)c(Cl)c2)=C(c2ccc(Cl)cc2)C1=O [SB-404321]	0%	0%	0%	38%	19%	0%	0%	0%	0%	5%
O=C1NC(=O)C(c2ccccc2)=C1Nc1cccc(O)c1 [SB-390534]	0%	22%	0%	0%	21%	0%	0%	0%	6%	0%
CCS(=O)c1ccc(-c2coc3ccc(-c4nnc(C)o4)cc23)cc1 (stereo not shown)	0%	15%	23%	17%	1%	0%	0%	7%	15%	0%
COc1ccc(CNC(=O)NC2CCN(c3ccnc(Nc4ccc(F)cc4)n3)C2)cc1 (stereo not shown) [GSK1379706]	0%	80%	10%	0%	0%	8%	0%	0%	17%	16%
FC(F)(F)c1ccc(-c2ncn(CCCN3CCOCC3)c2-c2ccncc2)cc1 [SB-217780]	4%	0%	0%	16%	58%	0%	0%	2%	5%	0%
COc1ccc(-c2coc3ccc(-c4nnc(SCc5cccc(C#N)c5)o4)cc23)cc1	0%	9%	17%	20%	2%	2%	0%	18%	11%	0%
CN1C(=O)C(Nc2ccccc2)=C(c2ccccc2)C1=O [SB-300079]	0%	17%	20%	0%	0%	9%	0%	34%	0%	6%
CC(C)(C)c1ccc(C(=O)Nc2cn3cc(-c4ccccc4)ccc3n2)cc1	0%	36%	0%	0%	13%	14%	0%	0%	0%	0%
COc1cc2nccc(Nc3ccc(OCc4ccc(NC(C)=O)cc4)cc3)c2cc1OC.Cl [GW440135]	0%	70%	27%	6%	15%	0%	0%	2%	14%	9%
O=C(NCCNc1ccnc(Nc2ccc(F)cc2)n1)Nc1ccc2c(c1)OCO2 [GSK1379882]	0%	4%	0%	23%	5%	0%	0%	0%	0%	9%
COc1cc(Nc2nccc(N3CCC(NC(=O)C4COc5ccccc5O4)C3)n2)cc(OC)c1OC (stereo not shown) [GSK1379761]	19%	0%	0%	0%	31%	12%	63%	4%	44%	0%
COc1cc(OC)cc(-c2cc3cnc(N)nc3nc2NC(=O)NC(C)(C)C)c1	0%	9%	0%	0%	0%	0%	0%	0%	0%	0%

Reference: article PMC5540273 (PLoS ONE, 2017)
